Values without a mark were called inactive. Results filed as inconclusive are left out. Entries that show only a call come without a potency. Activity calls are given as the source filed them. Calls follow the shape of the dose curve; as a rule, active = well fitted curve in the direction sought with a large enough effect; inconclusive = small, poorly fitted or top-dose-only effect, or another doubt; inactive = no such curve, though single readings can be large; an effect the other way counts as inactive or inconclusive.
How the values were obtained:
[1] = Cell Viability - H-4-II-E (AID 543);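 also: cells exposed to compound for 40 hours; nearly all actives have a fitted effect of over 35% in size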; also: potency is read from the fitted curve at half-maximal effect
Method in brief: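 AC50 from Hill-modelled qHTS concentration-response curves. H-4-II-E rat hepatoma cells in complete medium, 40 hr exposure at 37 °C, viability by CellTiter-Glo ATP luminescence.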

[2] = Cell Viability - SH-SY5Y (AID 544); conditions: SH-SY5Y neuroblastoma cell viability; viability change, negative = cytotoxic: at 92.2 µM (top of the series);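 also: cells exposed to compound for 40 hours; nearly all actives have a fitted effect of over 55% in size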; also: potency is read from the fitted curve at half-maximal effect
Method in brief: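 Quantitative HTS in SH-SY5Y neuroblastoma cells, 40 hr treatment at 37 °C, ATP content by luciferase luminescence; AC50 from Hill fits.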

[3] = Cell Viability - Renal Proximal Tubule (AID 545);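 also: cells exposed to compound for 40 hours; nearly all actives have a fitted effect of over 40% in size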; also: potency is read from the fitted curve at half-maximal effect
Method in brief: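 Cytotoxicity is scored as a concentration-dependent drop in cellular ATP in primary rat renal proximal tubule cells exposed for 40 hr. AC50 derives from Hill modelling.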

[4] = Cell Viability - Mesenchymal (AID 546);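 also: cells exposed to compound for 40 hours before reading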; also: potency is read from the fitted curve at half-maximal effect
Method in brief: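 In this qHTS cytotoxicity format, glomerulus-derived human mesenchymal kidney cells received compound for 40 hr, then luciferase-based ATP quantitation. Concentration-response data were fitted with the Hill equation.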

[5] = Cellular Toxicity (caspase-3) HepG2 (AID 654); also: potency is read from the fitted curve at half-maximal effect;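 as to caspase-3 activation: cells exposed to compound for 16 hours before reading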
Method in brief: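 Concentration-response AC50 values reflect caspase-3/7 induction in HepG2 cells after 16 hours of compound exposure, quantified by luminescence from liberated aminoluciferin and referenced to 100 uM tamoxifen as full stimulation.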

[6] = Cellular Toxicity (caspase-3) Jurkat (AID 655); conditions: Jurkat caspase-3 activation, luminescence; caspase-3 activation: at 92.2 µM (top of the series), DMSO = 0%, tamoxifen = 100%;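 also: cells exposed to compound for 16 h at 37 °C before reading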; also: potency is read from the fitted curve at half-maximal effect
Method in brief: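 Caspase 3/7 activation is scored as increased luminescence in Jurkat cells cultured with compound for 16 hours in complete medium. AC50 values come from Hill fits of qHTS concentration-response data normalized to DMSO and 100 uM tamoxifen controls.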

[7] = Cellular Toxicity (caspase-3) HUV-EC-C (AID 656);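 also: cells exposed to compound for 16 h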
Method in brief: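 Read-out: luminescence proportional to caspase 3/7 activity, measured 20 min after adding Caspase-Glo 3/7 reagent. Cells (HUV-EC-C) had received compound for 16 hr at 37°C. Increases relative to DMSO and 100 uM tamoxifen gave concentration-response AC50 values.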

[8] = Cellular Toxicity (caspase-3) SHSY5Y (AID 657);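 also: cells exposed to compound for 16 hours at 37 °C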
Method in brief: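 Cells plated and incubated 5 h at 37 °C, dosed over a concentration range, incubated 16 h, then given Caspase-Glo 3/7 reagent for 1 h at room temperature before luminescence reading. Staurosporine (10 uM) defined full stimulation.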

[9] = Cellular Toxicity (caspase-3) BJ (AID 658)
Method in brief: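 Plated BJ cells (1000/well) rested 5 hr, received compound for 16 hr at 37 °C, then Caspase-Glo 3/7 reagent for 1 hr at room temperature before luminescence reading.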

[10] = Cellular Toxicity (caspase-3) MRC-5 (AID 659);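 also: cells exposed to compound for 16 h at 37 °C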
Method in brief: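 Apoptosis readout in MRC-5 cells: luciferase light generated after caspase 3/7 cleaves a peptide-aminoluciferin substrate, measured post 16 hr compound incubation at 37 °C.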

| SMILES | Potency [1] | Potency [2] | Potency [3] | Potency [4] | Potency [5] | caspase-3 activation [6] [%] | outcome [7] | outcome [8] | outcome [9] | outcome [10] | viability change, negative = cytotoxic [2] | Potency [6] |
| --- | --- | --- | --- | --- | --- | --- | --- | --- | --- | --- | --- | --- |
| Nc1ccc(F)cc1F | inactive | inactive | inactive | inactive | inactive | 1.31 | inactive | inactive | inactive | inactive |  |  |
| N#CC1(O)CCCCC1 | inactive | inactive | inactive | inactive | inactive | 1.9 | inactive | inactive | inactive | inactive |  |  |
| Cc1cc(C2(c3cc(C)c(O)cc3C)OS(=O)(=O)c3ccccc32)c(C)cc1O | inactive | inactive | inactive | inactive | inactive | 2.78 | inactive | inactive | inactive | inactive |  |  |
| COC(=O)CC#N | inactive | inactive | inactive | inactive | inactive |  | inactive | inactive | inactive |  |  |  |
| Nc1cccc2c(=O)[nH][nH]c(=O)c12 | inactive | inactive | inactive | inactive | inactive | 0.167 | inactive | inactive | inactive | inactive |  |  |
| CN(C)CCCNCCCN | inactive | inactive | inactive | inactive | inactive | 2.48 | inactive | inactive | inactive | inactive |  |  |
| CCCCCO | inactive | inactive | inactive | inactive | inactive | -0.274 | inactive | inactive | inactive | inactive |  |  |
| CCN(C(=O)N(CC)c1ccccc1)c1ccccc1 | inactive | inactive | inactive | inactive | inactive |  | inactive | inactive | inactive | inactive |  |  |
| CCC(C)(C)OC | inactive | inactive | inactive | inactive | inactive |  | inactive | inactive | inactive |  |  |  |
| CCCCCNCCCCC | inactive | inactive | inactive | inactive | inactive | -1.44 | inactive | inactive | inactive | inactive |  |  |
| c1ccsc1 | inactive | inactive | inactive | inactive | inactive | 0.61 | inactive | inactive | inactive | inactive |  |  |
| C=CC(=O)NC(C)C | inactive | inactive | inactive | inactive | inactive | -1.34 | inactive | inactive | inactive | inactive |  |  |
| CCOC(C)(C)C | inactive | inactive | inactive | inactive | inactive | -1.17 | inactive | inactive | inactive | inactive |  |  |
| C=CCOC(=O)CCCCCCCC | inactive | inactive | inactive | inactive | inactive | -0.392 | inactive | inactive | inactive | inactive |  |  |
| C=C(C)C(=O)OCCCCCCCCCC | inactive | inactive | inactive | inactive | inactive |  | inactive | inactive | inactive | inactive |  |  |
| O=C(O[C@@H](C(=O)O)[C@@H](OC(=O)c1ccccc1)C(=O)O)c1ccccc1 | inactive | inactive | inactive | inactive | inactive | 1.56 | inactive | inactive | inactive | inactive |  |  |
| O=C(Cl)c1cccc([N+](=O)[O-])c1 | inactive | inactive | inactive | inactive | inactive | 2.23 | inactive | inactive | inactive | inactive |  |  |
| BrC(Br)C(Br)Br | inactive | inactive | inactive | inactive | inactive | 0.993 | inactive | inactive | inactive | inactive |  |  |
| CCC(C)O (stereo not given) | inactive | inactive | inactive | inactive | inactive | 0.184 | inactive | inactive | inactive | inactive |  |  |

| SMILES | Potency [1] | Potency [2] | Potency [3] | Potency [4] | Potency [5] | caspase-3 activation [6] [%] | outcome [7] | outcome [8] | outcome [9] | outcome [10] | viability change, negative = cytotoxic [2] | Potency [6] |
| --- | --- | --- | --- | --- | --- | --- | --- | --- | --- | --- | --- | --- |
| CCCCCCCCN | inactive | inactive | inactive | inactive | inactive | 1.3 | inactive | inactive | inactive | inactive |  |  |
| Cc1ccccc1C(N)=O | inactive | inactive | inactive | inactive | inactive | 1.13 | inactive | inactive | inactive | inactive |  |  |
| Cc1ccc(Cl)cc1 | inactive | inactive | inactive | inactive | inactive |  | inactive | inactive | inactive | inactive |  |  |
| CCC(O)C(C)(C)C (stereo not given) | inactive | inactive | inactive | inactive | inactive |  | inactive | inactive | inactive | inactive |  |  |
| Cc1ccc(CO)cc1 | inactive | inactive | inactive | inactive | inactive |  | inactive | inactive | inactive |  |  |  |
| CC(=O)OC(C)C | inactive | inactive | inactive | inactive | inactive |  | inactive | inactive | inactive | inactive |  |  |
| O=C1OC(=O)c2c(Cl)c(Cl)c(Cl)c(Cl)c21 | inactive | inactive | inactive | inactive | inactive |  | inactive | inactive | inactive | inactive |  |  |
| O=C(O)CCSSCCC(=O)O | inactive |  | inactive | inactive | inactive | 0.0924 | inactive | inactive | inactive |  |  |  |
| CCOCC(=O)O | inactive | inactive | inactive | inactive | inactive |  | inactive | inactive | inactive | inactive |  |  |
| Cc1ccc2ncccc2c1 | inactive | inactive | inactive | inactive | inactive |  | inactive | inactive | inactive | inactive |  |  |
| CCCCC/C=C/C=C/C=O | inactive | inactive | inactive | inactive |  |  | inactive | inactive | inactive | inactive |  |  |
| FB(F)F | inactive | inactive | inactive | inactive | inactive |  | inactive | inactive | inactive | inactive |  |  |
| CCCCC(CC)C(=O)O (stereo not given) | inactive | inactive | inactive | inactive | inactive |  | inactive | inactive | inactive | inactive |  |  |
| Cc1cccc(C)c1O | inactive | inactive | inactive | inactive | inactive |  | inactive | inactive | inactive | inactive |  |  |
| O=C(O)c1ccc(CO)o1 | inactive |  | inactive | inactive | inactive | 1.29 | inactive | inactive | inactive | inactive |  |  |
| CC(=O)Nc1ccccc1C | inactive |  | inactive | inactive | inactive | 1.08 | inactive | inactive | inactive | inactive |  |  |
| O=Nc1ccc(NO)cc1 | inactive |  |  | inactive | inactive |  | inactive | inactive | inactive | inactive | -93.1% (active) | 31.6 µM (active) |
| C=CCCCCCC | inactive | inactive | inactive | inactive | inactive |  | inactive | inactive | inactive | inactive |  |  |
| CC1=C(/C=C/C(C)=C/C=C/C(C)=C\C=O)C(C)(C)CCC1 | 12.6 µM (active) | 20 µM (active) | 12.6 µM (active) | 12.6 µM (active) | 63.1 µM (active) |  |  |  | inactive |  |  |  |

| SMILES | Potency [1] | Potency [2] | Potency [3] | Potency [4] | Potency [5] | caspase-3 activation [6] [%] | outcome [7] | outcome [8] | outcome [9] | outcome [10] | viability change, negative = cytotoxic [2] | Potency [6] |
| --- | --- | --- | --- | --- | --- | --- | --- | --- | --- | --- | --- | --- |
| Nc1ccc([N+](=O)[O-])c(N)c1 | inactive | inactive | inactive | inactive | inactive |  | inactive | inactive | inactive | inactive |  |  |
| CCC(=O)/C=C/C1C(C)=CCCC1(C)C (stereo not given) | inactive |  | inactive | inactive | inactive | 2.94 | inactive | inactive | inactive | inactive |  |  |
| Cc1ccco1 | inactive |  | inactive | inactive | inactive | 0.939 | inactive | inactive | inactive | inactive |  |  |
| CC(=O)CCc1ccccc1 | inactive | inactive | inactive | inactive | inactive |  | inactive | inactive | inactive | inactive |  |  |
| O=C(O)c1ccccc1[N+](=O)[O-] | inactive | inactive | inactive | inactive | inactive |  | inactive | inactive | inactive | inactive |  |  |
| Cc1ccc(C)cc1 | inactive | inactive | inactive | inactive | inactive |  | inactive | inactive | inactive | inactive |  |  |
| N#Cc1ccccc1 | inactive | inactive | inactive | inactive | inactive |  | inactive | inactive | inactive | inactive |  |  |
| O=C(O)CNC(=O)c1ccc([N+](=O)[O-])cc1 | inactive | inactive | inactive | inactive | inactive |  | inactive | inactive | inactive | inactive |  |  |
| ICCc1ccccc1 | inactive |  | inactive | inactive | inactive | 0.274 | inactive | inactive | inactive |  |  |  |
| C/C=C1\CC2C=CC1C2 (stereo not given) | inactive | inactive | inactive | inactive | inactive |  | inactive | inactive | inactive | inactive |  |  |
| Cc1ccccc1Br | inactive | inactive | inactive | inactive | inactive |  | inactive | inactive | inactive | inactive |  |  |
| CNC(=O)N(c1ccccc1)c1ccccc1 | inactive | inactive | inactive | inactive | inactive |  | inactive | inactive | inactive | inactive |  |  |
| Cc1ccc(Cl)cc1N | inactive |  | inactive | inactive | inactive | 4 | inactive | inactive | inactive | inactive |  |  |
| Nc1cccc(C(F)(F)F)c1 | inactive | inactive | inactive | inactive | inactive |  | inactive | inactive | inactive | inactive |  |  |
| O=C(O)CN(CC(=O)O)CC(=O)O | inactive | inactive | inactive | inactive | inactive |  | inactive | inactive | inactive | inactive |  |  |
| c1ccc2c(c1)ccc1ncccc12 | inactive | inactive | inactive | inactive | inactive |  | inactive | inactive | inactive | inactive |  |  |
| CCN(Cc1ccccc1)c1ccccc1 | inactive | inactive | inactive | inactive | inactive |  | inactive | inactive | inactive | inactive |  |  |
| CCC(C)=O | inactive |  | inactive | inactive | inactive | -0.0185 | inactive | inactive | inactive |  |  |  |
| CC(=O)Nc1cccc(N)c1 | inactive | inactive | inactive | inactive | inactive |  | inactive | inactive | inactive | inactive |  |  |

— PubChem BioAssay (NCATS)
